# Records with an inconclusive call do not appear. Where a call stands in place of a potency, no number is given. Activity calls are given as the source filed them. Unless noted, calls follow the shape of the dose curve; as a rule, active = well fitted curve in the direction sought with a large enough effect in the repeat runs; inconclusive = weak or mixed curves; inactive = no such curve, though single readings can be large; an effect the other way counts as inactive or inconclusive.
# Assays:
# [1] = qHTS assay for small molecule agonists of the p53 signaling pathway (AID 651631; calls by dose curve; also: nearly all actives have a fitted effect of over 15% in size; also: potency is read from the fitted curve at half-maximal effect)
# Summary of the method: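 Stably transfected HCT-116 cells (beta-lactamase behind p53 response elements) get compounds after a 5 h settling period; 16 h later at 37 °C, FRET substrate is loaded and fluorescence read after 2 h.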
# [2] = qHTS assay for small molecule agonists of the p53 signaling pathway - cell viability (AID 651633; calls by dose curve; also: nearly all actives have a fitted effect of over 30% in size; also: potency is read from the fitted curve at half-maximal effect)
# Summary of the method: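 Viability counter-read: CellTiter-Glo luminescence (30 min, room temperature) in the same p53RE-bla plates. These plates had been exposed to compounds for 16 h at 37 C.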
# [3] = qHTS assay for small molecules that induce genotoxicity in human embryonic kidney cells expressing luciferase-tagged ATAD5 - cell viability (AID 651634; calls by dose curve; also: nearly all actives have a fitted effect of over 25% in size; also: potency is read from the fitted curve at half-maximal effect)
# Summary of the method: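 Cytotoxicity counterscreen in HEK293T cells bearing an ATAD5-luciferase reporter: live-cell protease activity measured by CellTiter-Fluor fluorescence after 15.5 hr compound exposure.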
# [4] = qHTS assay for small molecule disruptors of the mitochondrial membrane potential - cell viability (AID 720634; calls by dose curve; also: nearly all actives have a fitted effect of over 20% in size; also: potency is read from the fitted curve at half-maximal effect)
# Summary of the method: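 After overnight attachment at 37 C, HepG2 cells received compound or DMSO vehicle for 1 hr. Viability is then taken from ATP-driven luminescence following a 30 min room-temperature CellTiter-Glo step.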
# [5] = qHTS assay to test for compound auto fluorescence at 590 nm (red) in HepG2 cells (AID 720674)
# Summary of the method: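 We screened compounds on adherent HepG2 cells, incubating them for an hour at 37 C in 5% CO2 before reading emission at 590 nm under 540 nm excitation; values reflect equivalence to Rose Bengal sodium fluorescence.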
# [6] = qHTS assay to test for compound auto fluorescence at 535 nm (green) in HepG2 cells (AID 720675)
# [7] = qHTS assay to test for compound auto fluorescence at 460 nm (blue) in HEK293 cells (AID 720678)
# Summary of the method: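 Auto fluorescence in the blue band was quantified as triamterene equivalency. HEK293 cells were seeded at 2,000/well, dosed after a 4-5 hr attachment, and kept overnight at 37C before the 405/460 nm reading.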
# [8] = qHTS assay to test for compound auto fluorescence at 590 nm (red) in HEK293 cells (AID 720679)
# Summary of the method: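 Autofluorescence equivalency to Rose Bengal sodium, 540/590nm, in HEK293 cells exposed overnight to 23 nL compound per well.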
# [9] = qHTS assay to test for compound auto fluorescence at 535 nm (green) in HEK293 cells (AID 720680)
# [10] = qHTS assay to test for compound auto fluorescence at 460 nm (blue) in HEK293 cell free culture (AID 720681)
# Summary of the method: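 Blue fluorescence (Ex 405/Em 460 nm, triamterene-equivalent) was read immediately after pin transfer of compound or DMSO into medium (DMEM, 10% FBS) without cells.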
# [11] = qHTS assay to test for compound auto fluorescence at 535 nm (green) in HEK293 cell free culture (AID 720682)
# Summary of the method: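 Using fluorescein as calibrant, autofluorescence was quantified at 485/535 nm in cell-free DMEM containing 10% FBS after pintool addition of compound or vehicle.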
# [12] = qHTS assay to test for compound auto fluorescence at 590 nm (red) in HEK293 cell free culture (AID 720683)
# Summary of the method: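 Red-channel autofluorescence of compounds in culture medium (DMEM, 10% FBS), no cells, measured at 540/590 nm. Rose Bengal sodium is the reference fluorophore for equivalence.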
# [13] = qHTS assay to test for compound auto fluorescence at 590 nm (red) in HepG2 cell free culture (AID 720684)
# Summary of the method: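 Plate contents were MEM with 10% FBS plus test compound or DMSO, no cells. Fluorescence was recorded with 540 nm excitation and 590 nm emission.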
# [14] = qHTS assay to test for compound auto fluorescence at 460 nm (blue) in HepG2 cell free culture (AID 720685)
# Summary of the method: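 Compound (23 nL) or DMSO pinned into cell-free MEM with 10% FBS; blue fluorescence read at 405/460 nm excitation/emission, expressed as auto-fluorescence equivalency to triamterene.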
# [15] = qHTS assay to test for compound auto fluorescence at 535 nm (green) in HepG2 cell free culture (AID 720686)
# [16] = qHTS assay to test for compound auto fluorescence at 460 nm (blue) in HepG2 cells (AID 720687)
# Summary of the method: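 Blue-channel autofluorescence (Ex/Em 405/460 nm, triamterene-equivalent) was measured after 1 hr compound exposure at 37 C, 5% CO2. Cells were HepG2, plated overnight at 37 C in MEM plus 10% FBS.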
# [17] = qHTS assay for small molecules that induce genotoxicity in human embryonic kidney cells expressing luciferase-tagged ATAD5 (AID 651632); also: nearly all actives have a fitted effect of over 15% in size
# Summary of the method: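 Increased luciferase signal from ATAD5-tagged reporter cells indicates DNA-damage-driven ATAD5 induction. HEK293T cells are treated for 16 hr at 37C before detection with Amplite.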
# [18] = qHTS assay for small molecule disruptors of the mitochondrial membrane potential (AID 720635); also: potency is read from the fitted curve at half-maximal effect
# Summary of the method: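 Mitochondrial membrane potential tracked with Mito-MPS dye, red aggregates (ex 540/em 590 nm) against green monomers (ex 490/em 535 nm). Compound treatment 1 hr at 37C, dye 30 min in HepG2.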
# [19] = biological target: Glucocorticoid receptor (Homo sapiens) (UniProt P04150); assay: qHTS assay to identify small molecule agonists of the glucocorticoid receptor (GR) signaling pathway (AID 720691; active = well fitted activation curve with a large enough effect in the signal ratio in the repeat runs, not every such curve was filed as active; the % refers to the signal ratio); conditions: GR-bla HeLa, beta-lactamase reporter ratio, 18 h; activation: at 62.4 µM (top of the series)
# Summary of the method: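 Agonist mode in a HeLa line carrying a GRE-controlled beta-lactamase reporter. Compounds act for 18 h at 37 C before a 2 h room-temperature FRET substrate step and fluorescence reading.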
# [20] = biological target: Glucocorticoid receptor (Homo sapiens) (UniProt P04150); assay: qHTS assay to identify small molecule antagonists of the glucocorticoid receptor (GR) signaling pathway (AID 720692; active = well fitted inhibition curve with a large enough effect in the signal ratio in the repeat runs, not every such curve was filed as active; the % refers to the signal ratio)
# Summary of the method: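 Cells plated, rested 4 h at 37 C/5% CO2; compounds in DMSO pin-transferred; dexamethasone added to 5 nM final; 18 h at 37 C; B/G FRET substrate added, 2 h room temperature; fluorescence measured.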
# Glucocorticoid receptor (Homo sapiens), sequence (P04150 whole entry, looked up): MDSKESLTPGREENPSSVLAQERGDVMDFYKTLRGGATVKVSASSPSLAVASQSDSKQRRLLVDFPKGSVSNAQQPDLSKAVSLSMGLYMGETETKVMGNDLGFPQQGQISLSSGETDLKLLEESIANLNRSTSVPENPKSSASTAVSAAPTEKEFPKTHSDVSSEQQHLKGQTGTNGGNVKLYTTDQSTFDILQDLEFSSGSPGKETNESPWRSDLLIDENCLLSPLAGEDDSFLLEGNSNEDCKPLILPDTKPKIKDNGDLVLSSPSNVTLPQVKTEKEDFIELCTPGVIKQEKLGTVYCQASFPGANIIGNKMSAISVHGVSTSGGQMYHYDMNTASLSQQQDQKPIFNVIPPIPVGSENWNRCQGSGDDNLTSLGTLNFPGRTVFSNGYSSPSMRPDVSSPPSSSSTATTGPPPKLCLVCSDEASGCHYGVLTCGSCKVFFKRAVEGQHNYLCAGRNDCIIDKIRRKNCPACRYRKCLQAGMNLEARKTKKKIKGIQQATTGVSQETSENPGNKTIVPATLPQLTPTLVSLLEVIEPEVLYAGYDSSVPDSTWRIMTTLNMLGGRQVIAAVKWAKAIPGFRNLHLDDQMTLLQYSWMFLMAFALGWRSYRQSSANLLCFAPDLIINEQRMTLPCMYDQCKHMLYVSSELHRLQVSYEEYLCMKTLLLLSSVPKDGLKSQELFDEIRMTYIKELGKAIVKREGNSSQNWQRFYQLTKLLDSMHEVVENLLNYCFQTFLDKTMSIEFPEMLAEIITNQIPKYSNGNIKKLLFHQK
SMILES,Potency [1],Potency [2],Potency [3],Potency [4],Potency [5],Potency [6],Potency [7],Potency [8],Potency [9],Potency [10],Potency [11],Potency [12],Potency [13],outcome [14],Potency [15],outcome [16],Potency [17],Potency [18],Potency [19],Potency [20]
CC(C(=O)O)c1ccc(C2CCCCC2)c2ccccc12 (stereo not given),inactive,inactive,inactive,inactive,inactive,inactive,inactive,inactive,inactive,inactive,inactive,inactive,inactive,inactive,inactive,inactive,,,,
Cc1nnc(C(C)C)n1C1C[C@H]2CC[C@@H](C1)N2CC[C@H](NC(=O)C1CCC(F)(F)CC1)c1ccccc1 (stereo not given in full),inactive,inactive,inactive,inactive,inactive,inactive,inactive,inactive,inactive,inactive,inactive,inactive,inactive,inactive,inactive,inactive,,,,
CO/N=C(\C(=O)N[C@@H]1C(=O)N2C(C(=O)O)=CCS[C@H]12)c1csc(N)n1,,inactive,inactive,inactive,inactive,inactive,inactive,inactive,inactive,inactive,inactive,inactive,inactive,inactive,inactive,inactive,inactive,inactive,inactive,
C=C1CC[C@@H]2[C@](C)(CO)[C@H](O)CC[C@@]2(C)[C@@H]1C/C=C1/C(=O)OC[C@H]1O,,inactive,inactive,inactive,inactive,inactive,inactive,inactive,inactive,inactive,inactive,inactive,inactive,inactive,inactive,inactive,inactive,inactive,,
CC(=O)N[C@@H](C=O)[C@@H](O)[C@H](O)[C@H](O)CO,,inactive,inactive,inactive,inactive,inactive,inactive,inactive,inactive,inactive,inactive,inactive,inactive,inactive,inactive,inactive,inactive,inactive,,
O=C(O)CCC/C=C\C[C@@H]1[C@@H](/C=C/[C@@H](O)COc2cccc(Cl)c2)[C@H](O)C[C@@H]1O,inactive,inactive,inactive,inactive,inactive,inactive,inactive,inactive,inactive,inactive,inactive,inactive,inactive,inactive,inactive,inactive,,,,
N#Cc1ccc2c(c1)N(CCCN1CCC(O)CC1)c1ccccc1S2,26.6 µM (active),inactive,inactive,inactive,inactive,inactive,inactive,inactive,inactive,inactive,inactive,inactive,inactive,inactive,inactive,inactive,,,inactive,inactive
CC(C)CCCC(C)NC(C)C (stereo not given),,inactive,inactive,inactive,inactive,inactive,inactive,inactive,inactive,inactive,inactive,inactive,inactive,inactive,inactive,inactive,inactive,inactive,,
CC(=O)Nc1ccc(OC(=O)c2ccccc2O)cc1,,inactive,inactive,inactive,inactive,inactive,inactive,inactive,inactive,inactive,inactive,inactive,inactive,inactive,inactive,inactive,inactive,26.6 µM (active),,
O=P(O)(O)OC[C@H](O)CO,,inactive,inactive,inactive,inactive,inactive,inactive,inactive,inactive,inactive,inactive,inactive,inactive,inactive,inactive,inactive,inactive,inactive,,
C#CCC(Cc1cnc2nc(N)nc(N)c2n1)c1ccc(C(=O)N[C@@H](CCC(=O)O)C(=O)O)cc1 (stereo not given in full),0.266 µM (active),0.266 µM (active),0.211 µM (active),inactive,inactive,inactive,,inactive,inactive,,inactive,inactive,inactive,,inactive,,,inactive,inactive,inactive
Cc1ccc(/C(=C\CN2CCCC2)c2cccc(/C=C/C(=O)O)n2)cc1,inactive,inactive,inactive,inactive,inactive,inactive,inactive,inactive,inactive,inactive,inactive,inactive,inactive,inactive,inactive,inactive,,,inactive,inactive
Nc1ncnc2c1ncn2[C@@H]1O[C@H](COP(=O)(O)OP(=O)(O)OP(=O)(O)O)[C@@H](O)[C@H]1O,26.6 µM (active),inactive,inactive,9.44 µM (active),inactive,inactive,inactive,inactive,inactive,inactive,inactive,inactive,inactive,inactive,inactive,inactive,,,,
CC1(C)S[C@@H]2[C@H](NC(=O)[C@H](N)c3ccccc3)C(=O)N2[C@H]1C(=O)OCOC(=O)[C@@H]1N2C(=O)C[C@H]2S(=O)(=O)C1(C)C,,inactive,inactive,inactive,inactive,inactive,inactive,inactive,inactive,inactive,inactive,inactive,inactive,inactive,inactive,inactive,inactive,inactive,,
